# Experimental data taken from PubChem BioAssay AID463173 (ICCB-Longwood Screening Facility, Harvard Medical School, 2010).
# Out of some 52,000 compounds screened, about 1,700 (3.3%) were called active. No stated cut-off is given here; in the data, active means survival mostly below about 52% (no sharp cut-off); inactive means mostly above about 56%. For the sample, actives were picked, then their nearest neighbours and some compounds at random.
# Tested on: Wild type
# Assay: growth inhibition of S. aureus wild type versus tarO mutant, primary screen, teichoic acid synthesis inhibitors, RN4220, OD600 (AID 463173)
# Conditions: S. aureus RN4220 wild type/DeltatarO growth, OD600, 18 h, hits give low values, screened at 18.75 µg/mL (by protocol)
row,Structure (SMILES),survival
1,Cc1ccc(Sc2c(C)nn(-c3ccccc3)c2OC(=O)C(C)(C)C)cc1,-6% (active)
2,CCCSCCCNC(=O)c1ccc2c(c1)sc1nc(-c3ccc(OCC)cc3)cn12,85% (inactive)
3,O=C(CCn1ccc2cc(S(=O)(=O)N3CCCC3)ccc21)NCc1ccccc1F,83% (inactive)
4,COC(=O)c1ccc([C@@H]2Nc3c(C)cc(C)cc3[C@@H]3C=CC[C@@H]32)cc1,87% (inactive)
5,CCOC(=O)c1noc2ncn(CC(=O)Nc3ccc(C)c(F)c3)c(=O)c12,72% (inactive)
6,Fc1cccc(Cl)c1CNc1n[nH]c(-c2ccco2)n1,83% (inactive)
7,CC1CCCCN1CCCNC(=O)c1cc(Sc2ccc(Cl)cc2)nc2ccccc12 (stereo not given),78% (inactive)
8,Cn1c(=O)sc2cc(NS(=O)(=O)c3ccc(C(C)(C)C)cc3)ccc21,73% (inactive)
9,COc1ccc(NC(=O)[C@H](Cc2ccccc2)N2Cc3ccccc3C2=O)cc1OC,94% (inactive)
10,Cc1ccc(C2c3c(-c4cc(C)ccc4O)n[nH]c3C(=O)N2Cc2ccco2)cc1 (stereo not given),1% (active)
11,COc1cccc(CNc2ncnc3c2nnn3C)c1,79% (inactive)
12,CC(C)OCCCNC(=O)Cn1ccc2cc(S(=O)(=O)N3CCCCCC3)ccc21,124% (inactive)
13,CC(C)Oc1ccc(CNC(=O)c2sc3ncccc3c2-n2cccc2)cc1,64% (inactive)
14,O=C1S/C(=C\c2ccccc2)C(=O)N1CN1CCOCC1,125% (inactive)
15,CCc1nc2ccccc2n1CCO,101% (inactive)
16,CCCN1CCc2nc(SCC(=O)Nc3ccc(C)c(Cl)c3)[nH]c(=O)c2C1,99% (inactive)
17,CC(=O)Nc1ccc(C(=O)Nc2ccc3c(c2)N(C2CCCC2)C(=O)c2ccccc2S3)cc1,-6% (active)
18,CCCCNc1nc2ccccc2c2nc(-c3ccccc3)nn12,-1% (active)
19,CC1CCN(C(=O)CSc2nc(-c3ccc(F)cc3)cc(C(F)(F)F)n2)CC1,11% (active)
20,Fc1ccc(Nc2nc(SCc3ccc(Cl)cc3)nc3ccccc23)cc1,90% (inactive)
21,CCN(c1ccccc1)S(C)(=O)=O,101% (inactive)
22,COc1ccccc1NC(=O)c1ccc(C)o1,104% (inactive)
23,CCOc1cc(Cn2c(-c3ccc(O)c(OCC)c3)nc3ccccc32)ccc1O,80% (inactive)
24,CCOC(=O)c1cc(-c2ccc(OC)c(S(=O)(=O)NCc3ccccc3Cl)c2)on1,79% (inactive)

row,Structure (SMILES),survival
1,COc1ccc(NS(=O)(=O)c2ccc3nc(-c4ccccc4)[nH]c3c2)cc1,81% (inactive)
2,CCN1CCC(N(Cc2cccc(OC)c2)C(=O)Nc2ccc(C)cc2Cl)CC1,53% (inactive)
3,O=C(c1cc(-c2cccc(Cl)c2)on1)N1CCCCC1,66% (inactive)
4,CCOc1ccc(CNC(=O)CCC(=O)N2Cc3ccccc3Oc3ncccc32)cc1,0% (active)
5,N/C(=N\OC(=O)c1ccccc1)c1cccnc1,109% (inactive)
6,COc1cccc(CNC(=O)c2cc(S(=O)(=O)N3CCCCCC3)cn2C)c1,85% (inactive)
7,Cc1ccc(Cl)cc1N(C)C(=O)c1cc2c(Cl)nc3ccccc3c2s1,70% (inactive)
8,COc1cc(NS(=O)(=O)c2ccc3[nH]c4c(c3c2)CCCCCC4)cc(OC)c1,57% (inactive)
9,Cc1ccccc1Nc1c(-c2ccco2)nc2c(C)cccn12,1% (active)
10,Cc1cccc(C)c1NC(=O)CSc1nc2ncccc2o1,63% (inactive)
11,CCc1ccc(N2C(=O)CSC23C(=O)N(Cc2ccc(C)cc2)c2ccccc23)cc1 (stereo not given),66% (inactive)
12,COc1cccc(-n2c(=O)c3c4c(sc3n(Cc3ccccc3C#N)c2=O)CCCC4)c1,80% (inactive)
13,COC(=O)C(C)n1nnc2sc(-c3ccccc3)cc2c1=O (stereo not given),88% (inactive)
14,Cc1ccc(Cl)cc1N1CCN(C(=O)c2sc3nc4n(c(=O)c3c2C)CCC4)CC1,75% (inactive)
15,COc1cccc(Nc2sc(C(=O)c3ccc(Cl)cc3)c(N)c2C(=O)NCCc2ccc(OC)c(OC)c2)c1,75% (inactive)
16,CCN(CC)C(=O)CSc1nc2cc3c(cc2c(=O)n1CCCC(=O)NCc1ccc(OC)cc1)OCO3,82% (inactive)
17,COc1ccc(Cn2c(CO)cnc2SCc2ccccc2)cc1,69% (inactive)
18,CCn1c(=O)c2sccc2n2c(CCCC(=O)N3CCN(c4ccc(OC)cc4)CC3)nnc12,96% (inactive)
19,CCOc1ccccc1C(=O)Nc1c(NC)c2ccccc2oc1=O,76% (inactive)
20,COC(=O)c1c(NC(=O)COc2ccc(Cl)cc2)sc(C)c1C,73% (inactive)
21,COc1ccccc1CNC(=O)CCC1N=C2c3ccccc3N=C(SCC(=O)NCCc3ccccc3)N2C1=O (stereo not given),129% (inactive)
22,COc1ccc(OC)c(-c2cc(C(=O)NCc3ccc(Cl)cc3)no2)c1,85% (inactive)
23,Cc1cc(Nc2cc(Cl)ccc2C)n2nc(-c3ccccc3)nc2n1,93% (inactive)
24,Cc1cccc(-c2nc3c4ccccc4nc(NCCc4ccccc4)n3n2)c1,3% (active)

row,Structure (SMILES),survival
1,CCCCSc1ncnc2c1c(-c1ccccc1)cn2-c1cccc(F)c1,84% (inactive)
2,O=C(CCc1nnc2n(Cc3ccccc3Cl)c(=O)c3ccccc3n12)Nc1ccc(F)c(F)c1,89% (inactive)
3,CCOC(=O)C1CCN(C(c2ccccc2OC)c2c(O)cc(C)n(CCOC)c2=O)CC1 (stereo not given),70% (inactive)
4,Cc1ccc(Cn2c(CN3CCC(C(=O)O)CC3)cc3ccccc32)cc1,82% (inactive)
5,COc1ccc(Cl)cc1N=C1NC(=O)CC(C(=O)Nc2ccccc2C(F)(F)F)S1 (stereo not given),71% (inactive)
6,CC1CCC(Nc2nc3c(-c4ccc(Cl)cc4)nnn3c3ccccc23)CC1 (stereo not given),25% (inactive)
7,O=C(NCC(c1ccco1)S(=O)(=O)c1cccs1)c1ccccc1F (stereo not given),80% (inactive)
8,CCc1cc(=O)[nH]c(SCc2nc(-c3cccc(Cl)c3)no2)n1,22% (inactive)
9,COc1ccc(CNC(=O)CCC2N=C3c4ccccc4N=C(SCc4ccccc4F)N3C2=O)cc1 (stereo not given),10% (active)
10,CCC(=O)N1CCc2cc(S(=O)(=O)CCC(=O)N3CCN(c4ccccc4Cl)CC3)ccc21,78% (inactive)
11,O=S(=O)(Nc1ccc(O)c(Sc2nc3ccccc3s2)c1)c1cc(Cl)ccc1Cl,0% (active)
12,Cc1ccccc1NS(=O)(=O)c1ccc2c(c1)NC(=O)CCS2,57% (inactive)
13,CN(C)CCNC(=O)c1ccc(-n2c(-c3ccccc3)cc3c2CCCC3)cc1,29% (inactive)
14,CCC(C(=O)Nc1ccccc1OC)n1c(C(=O)OC)cc2sc(Cl)cc21 (stereo not given),0% (active)
15,CCOc1ccc(CCNC(=O)c2nnc(Cc3cc(OC)c(OC)c(OC)c3)o2)cc1OCC,85% (inactive)
16,Cc1ccccc1CNC(=O)C(=O)NCC(c1cccs1)S(=O)(=O)c1ccc(Cl)cc1 (stereo not given),74% (inactive)
17,COc1cc(Cn2c(=O)sc3ccccc32)ccc1OCCC(C)C,-4% (active)
18,COc1ccccc1CNc1nc2ccccc2c2nc(-c3cccc(C)c3)nn12,9% (active)
19,Nc1nc2cc3c(cc2s1)OCCO3,113% (inactive)
20,Cc1ccccc1NC(=O)Cn1c(SCC(=O)Nc2ccc(F)cc2)nc2ccccc21,76% (inactive)
21,O=c1c2cc3c(cc2nc2sc(Nc4ccc(F)c(Cl)c4)nn12)OCO3,138% (inactive)
22,Cc1cccc2nc(Cn3c(=O)n(-c4ccc(Cl)cc4)c(=O)c4c5c(sc43)CCC5)cc(=O)n12,121% (inactive)
23,Cc1c(-c2nnc(SCC(=O)Nc3ccc(Br)cc3)o2)nnn1-c1ccc(F)cc1,80% (inactive)
24,O=C(CCC(=O)N1CC2CCCN2c2ccccc21)NCc1ccccc1 (stereo not given),88% (inactive)

row,Structure (SMILES),survival
1,COc1ccc(N2CC(NC(=O)c3ccco3)CC2=O)cc1 (stereo not given),49% (inactive)
2,O=C(Cc1ccc(F)cc1)NC1CC(=O)N(c2ccccc2)C1 (stereo not given),72% (inactive)
3,O=C(CSc1nnc(-c2ccccc2Cl)o1)N1CCCc2ccccc21,35% (inactive)
4,CC(C)(C)c1ccc(C(=O)Nc2c(C(=O)c3ccc(F)cc3)oc3ccccc23)cc1,73% (inactive)
5,Oc1ccc(-c2nnc(SCc3ccc(Cl)cc3)o2)cc1,112% (inactive)
6,CSc1nc(Nc2cccc(C)c2)c(C#N)c(-c2ccccc2)n1,104% (inactive)
7,O=C(NCc1ccccc1)C(=O)NCC(c1ccco1)S(=O)(=O)c1ccccc1 (stereo not given),67% (inactive)
8,Cc1ccc(SCc2nc(-c3ccc(C(=O)NCc4ccc(Cl)cc4)cc3)oc2C)cc1,64% (inactive)
9,CCC(CC)c1nn2c(=O)cc(COc3ccc(NC(=O)c4ccc(Cl)cc4)cc3)nc2s1,86% (inactive)
10,Cc1ccc(-c2nc(C)c(CCNS(=O)(=O)c3ccccc3F)s2)cc1,67% (inactive)
11,CCN(C(=O)c1cc2c(s1)-c1c(C)cccc1OC2)c1cc(C)ccc1C,11% (active)
12,COC(=O)c1cc(NC(=O)[C@H](CCS(C)(=O)=O)N2Cc3ccccc3C2=O)cc(C(=O)OC)c1,87% (inactive)
13,CCOC(=O)c1ccc(CN(Cc2ccc(Cl)cc2Cl)S(=O)(=O)c2cccc(Cl)c2)cc1,73% (inactive)
14,CCN1CCN(CCCNC(=O)c2cc3c(s2)-c2c(C)cccc2OC3)CC1,87% (inactive)
15,CCN1CCc2c(sc(NC(=O)CSc3ccccc3)c2-c2nc3ccccc3s2)C1,-6% (active)
16,COc1ccc(NC(=O)c2cc3c(=O)n(Cc4cccnc4)ccc3nc2C)c(OC)c1,88% (inactive)
17,COc1ccc(C(=O)Nc2ccc(-c3nnc4n3CCCCC4)cc2)cc1OC,65% (inactive)
18,CCc1ccccc1NC(c1nnc(-c2cccc(F)c2)o1)c1ccc(F)cc1Cl (stereo not given),86% (inactive)
19,Cc1ccc(C)c(N(C)C(=O)c2cc3c(s2)-c2ccccc2OC3)c1,-2% (active)
20,COc1ccc(C2C(C(=O)Nc3ccccc3)=C(C)Nc3c(C(=O)Nc4ccccc4)cnn32)cc1 (stereo not given),134% (inactive)
21,CC1CCN(C(=O)c2c(NC(=O)c3ccccc3F)sc3c2CCC(C(C)(C)C)C3)CC1 (stereo not given),-2% (active)
22,COc1ccc(N2CCN(C(=O)CNS(=O)(=O)c3ccc(Br)s3)CC2)cc1,61% (inactive)
23,Cc1ccc(CNC(=O)C2CCN(S(=O)(=O)N3CCC(C)CC3)CC2)cc1,77% (inactive)
